According to the supplement of paper PMC6555819:

Tests used:
Assay in all cases: PBM binding z-score (relative to random genomic background probes); higher = stronger binding; sequences stand for … in GC…GCGATTGACAGCGTAGAATGAAGG
[1] = tested on: FXR:RXRa (NR concentration 270 nM, RXRa partner concentration 90 nM)
Outline: (§1)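 Binding buffer was PBS pH 7.4 with 2% milk, 0.02% Triton X-100, 1 mM DTT, 0.2 mg/mL BSA and 0.4 mg/ml salmon testes DNA. In it, ligand-free nuclear receptor dimers were incubated 1 h on custom Agilent 4×180K protein-binding microarrays carrying double-stranded probes. Antibodies against each partner (one per run) detected binding, and z-scores were calculated against random background probes after regression normalization of scanned fluorescence.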

[2] = tested on: LXRa:RXRa (NR concentration 270 nM, RXRa partner concentration 90 nM)
Outline: as §1

[3] = tested on: LXRa homodimer (NR concentration 270 nM)
Outline: as §1

[4] = tested on: LXRb:RXRa (NR concentration 270 nM, RXRa partner concentration 90 nM)
Outline: as §1

[5] = tested on: LXRb homodimer (NR concentration 270 nM)
Outline: as §1

[6] = tested on: PPARa:RXRa (NR concentration 270 nM, RXRa partner concentration 90 nM)
Outline: as §1

[7] = tested on: PPARg:RXRa (NR concentration 180 nM, RXRa partner concentration 90 nM)
Outline: as §1

[8] = tested on: PPARg:RXRa 270nM:90nM, anti-RXR (NR concentration 270 nM, RXRa partner concentration 90 nM)
Outline: as §1

[9] = tested on: PPARg:RXRa 30nM:10nM, anti-RXR (NR concentration 30 nM, RXRa partner concentration 10 nM)
Outline: as §1

[10] = tested on: PPARg:RXRa 90nM:30nM, anti-RXR (NR concentration 90 nM, RXRa partner concentration 30 nM)
Outline: as §1

[11] = tested on: PPARg:RXRa DBDmut IVT, anti-RXR (DBD mutation: RXRa K156A/R161A, NR concentration 270 nM, RXRa partner concentration 90 nM)
Outline: as §1

[12] = tested on: PPARg:RXRa IVT, anti-PPARg (NR concentration 270 nM, RXRa partner concentration 90 nM)
Outline: as §1

[13] = tested on: PPARg DBDmut:RXRa IVT, anti-PPARg (DBD mutation: PPARg1 K132A/R137A, NR concentration 270 nM, RXRa partner concentration 90 nM)
Outline: as §1

[14] = tested on: PPARg DBDmut IVT, anti-PPARg (DBD mutation: PPARg1 K132A/R137A, NR concentration 270 nM)
Outline: as §1

[15] = tested on: PPARg homodimer (NR concentration 180 nM)
Outline: as §1

[16] = tested on: PXR:RXRa (NR concentration 270 nM, RXRa partner concentration 90 nM)
Outline: as §1

[17] = tested on: PXR homodimer (NR concentration 270 nM)
Outline: as §1

[18] = tested on: RARa:RXR (NR concentration 270 nM, RXRa partner concentration 90 nM)
Outline: as §1

[19] = tested on: RARa homodimer (NR concentration 270 nM)
Outline: as §1

[20] = tested on: RARb:RXRa (NR concentration 270 nM, RXRa partner concentration 90 nM)
Outline: as §1

Sequence | PBM binding z-score [1] | PBM binding z-score [2] | PBM binding z-score [3] | PBM binding z-score [4] | PBM binding z-score [5] | PBM binding z-score [6] | PBM binding z-score [7] | PBM binding z-score [8] | PBM binding z-score [9] | PBM binding z-score [10] | PBM binding z-score [11] | PBM binding z-score [12] | PBM binding z-score [13] | PBM binding z-score [14] | PBM binding z-score [15] | PBM binding z-score [16] | PBM binding z-score [17] | PBM binding z-score [18] | PBM binding z-score [19] | PBM binding z-score [20]
CGTCCTAGGTCATAGGAGGTCAGTGAAGACAGAT | 5.53 | 6.34 | 3.87 | 5.18 | 0.0467 | 4.91 | 3.72 | 4.05 | 1.4 | 3.09 | 3.43 | 4.34 | -0.339 | -0.4 | 2.53 | 6.01 | 1.28 | 4.21 | 1.08 | 4.6
ACAGACAGGTGAGTGGAGGTAACTCAGCTGGACG | 0.578 | 0.206 | -0.47 | -0.13 | -0.275 | 0.431 | 0.557 | -0.0456 | -0.0591 | 0.000165 | 0.56 | 1.09 | -0.327 | -0.467 | 0.425 | 0.121 | -0.151 | 0.729 | -0.053 | 0.617
TCATATATGTAAAAGGTGAAAGTCGGTGTGGTAA | 0.511 | 1.25 | -0.0169 | 1.75 | 0.0133 | 3.72 | 5.15 | 6.15 | 5.45 | 7 | 2.46 | 2.83 | 0.873 | 0.794 | 1.98 | 1.21 | -0.143 | 1.85 | 1.14 | 1.9
TCTTGTAGATCAAGCACGTTAAGAAAGCCTGAGT | 0.465 | 0.232 | -0.171 | 0.106 | -0.495 | 0.484 | -0.254 | 1.12 | 2.5 | 1.97 | 1.73 | 0.108 | 0.449 | 0.566 | 0.56 | 0.445 | -0.148 | 0.501 | -0.338 | -0.035
CCGACTGGGGCATAAAGGTTACCATACCATCCGG | 0.385 | 0.747 | -0.0869 | 0.923 | -0.959 | 2.47 | 3.04 | 3.77 | 2.08 | 3.81 | 1.89 | 3.25 | -0.548 | -1.23 | 1.42 | 1.3 | -0.303 | 1.83 | 0.301 | 1.89
CCGACTGGGGCTGAAAGGTTACCATACCATCCGG | 0.294 | 0.581 | -0.00145 | 0.846 | -1.11 | 1.76 | 0.998 | 1.93 | 0.223 | 1.31 | -0.623 | -0.162 | -1.05 | -1.01 | 0.352 | 1.1 | -0.23 | 1.85 | -0.057 | 1.46
CCTACTGGGCCATCAGGTCATAGATATCAACGTT | 1.22 | 0.89 | 0.812 | 1.18 | -0.323 | 2.72 | 3.22 | 3.9 | 1.86 | 3.15 | 4.5 | 5.08 | 0.923 | -0.119 | 1.49 | 1.15 | 0.269 | 1.87 | 0.283 | 1.99
TCTCCGAGGACACGAAGGTCAGAGCTTTCCAGAG | 1.91 | 0.842 | 0.15 | 0.919 | -0.353 | 2.09 | 0.489 | 1.61 | 2.34 | 2 | 1.19 | 1.32 | -0.386 | -0.524 | 1.23 | 2.1 | 1.31 | 2.06 | -0.358 | 3.54
ACTAGCAGGCCAAGTTTGGGTCACTCAGACAAAG | -0.039 | 0.195 | -0.331 | 0.306 | -1.05 | 1.27 | 0.233 | 0.225 | -0.237 | -0.185 | 0.651 | 1.1 | -0.577 | -0.242 | 0.405 | 0.515 | -0.504 | 1.43 | -0.139 | 1.71
CCTACTGGGCCAAAAACGTCATTGATGCCGATAA | -0.178 | -0.282 | -0.294 | -0.357 | -0.478 | 0.119 | 0.525 | 1.02 | -0.141 | 0.509 | 2.89 | 2.22 | -0.472 | -0.737 | 0.2 | -0.35 | -0.449 | -0.17 | -0.624 | -0.163
TCATATAGGTCAATGCTAGGTGAAAGTCCGATCT | 5.19 | 4.7 | 1.51 | 3.52 | 1.02 | 5 | 5.86 | 6.06 | 4.7 | 5.89 | 6.69 | 6.83 | 1.25 | 2.16 | 2.7 | 2.78 | 0.347 | 3.7 | 1.3 | 4.21
GCTGTTAGTTGAAAGGGCAACCGAATGATTCTCG | 0.495 | 0.93 | -0.0723 | 0.717 | 0.0485 | 2.12 | 1.42 | 2.9 | 0.9 | 2.33 | 0.247 | 0.541 | 0.463 | 0.0066 | 1.39 | 0.665 | 0.0448 | 1.48 | 0.147 | 2.08
CCTACTGGGCCACGAAAGGTCATTGGTTCAGTGA | 3.88 | 5.26 | 5.57 | 4.37 | 0.215 | 4.79 | 4.66 | 4.86 | 2.43 | 4.48 | 5.54 | 5.88 | -0.165 | -0.319 | 3.95 | 5.47 | 3.04 | 5.74 | 0.693 | 3.96
CTCGAAAGGTCGTGCTCAGGTGAGTTTACCAAAC | 5.01 | 4.08 | 0.0619 | 3.31 | 0.366 | 4.6 | 1.98 | 3.86 | 1.67 | 2.65 | 0.999 | 1.89 | 0.777 | 0.0952 | 3.04 | 3.93 | 1.33 | 4.47 | 0.43 | 3.79
